TDP1 block = qHTS Assay for Inhibitors of Tyrosyl-DNA Phosphodiesterase (TDP1). recombinant TDP1, AlphaScreen DNA substrate cleavage. actives 0.28% (n = 350,000). Potency, µM (series often up to 130 µM), hits mostly inhibitors. AID 485290, 2010. Tyrosyl-DNA phosphodiesterase 1 (Homo sapiens), Q9NUW8; note: nearly all actives have a fitted effect of over 40% in size
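Tdp1 1 nM final; 15 min RT w/ cpd; substrate 15 nM, 5 min; beads 10 ug/ml, 10 min; AlphaScreen read. Neg ctrl: no enzyme.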
DT40 TDP1 no CPT = qHTS for Inhibitors of human tyrosyl-DNA phosphodiesterase 1 (TDP1): qHTS in cells in absence of CPT; DT40 Tdp1-/- hTDP1 cells, no CPT, ATP luminescence, 48 h; Potency, µM (top dose mostly 46.2 µM), most hits filed as inhibitors; actives 15% (n = 420,000); AID 686978, 2013; note: nearly all actives have a fitted effect of over 55% in size
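DT40 Tdp1-/-;hTDP1 cells, no CPT (DMSO vehicle only), 400 cells/well; compounds pin-transferred; ≥48 hr, 37 °C; CellTiter-Glo 30 min RT dark, luminescence read.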
Six1-Eya2 blk = qHTS Assay for Inhibitors of the Six1/Eya2 Interaction | Homeobox protein SIX1 (Homo sapiens) + Protein phosphatase EYA2 (Homo sapiens), … | AlphaScreen GST-Six1/His-Eya2 binding, biochemical; stronger effect = lower value | activity change, % (test concentration not listed) | actives 0.56% (n = 360,000) | AID 651725, 2012; in the data active = activity change below about -65%; inconclusive = mostly about -30% to -63%
Target sequence (O00167 whole entry, looked up): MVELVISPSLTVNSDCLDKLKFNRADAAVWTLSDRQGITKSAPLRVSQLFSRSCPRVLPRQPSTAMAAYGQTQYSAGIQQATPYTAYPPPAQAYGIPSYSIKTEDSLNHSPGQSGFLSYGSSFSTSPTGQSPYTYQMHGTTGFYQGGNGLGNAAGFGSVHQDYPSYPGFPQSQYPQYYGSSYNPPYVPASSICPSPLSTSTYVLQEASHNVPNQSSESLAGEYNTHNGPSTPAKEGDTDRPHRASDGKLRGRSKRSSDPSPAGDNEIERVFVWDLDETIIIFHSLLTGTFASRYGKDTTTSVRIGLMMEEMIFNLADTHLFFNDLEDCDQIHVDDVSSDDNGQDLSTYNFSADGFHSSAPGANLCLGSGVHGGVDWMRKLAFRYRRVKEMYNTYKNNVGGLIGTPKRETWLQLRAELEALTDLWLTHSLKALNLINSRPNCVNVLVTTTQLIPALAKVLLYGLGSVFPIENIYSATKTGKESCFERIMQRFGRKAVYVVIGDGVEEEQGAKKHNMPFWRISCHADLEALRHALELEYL
Target sequence (Q15475 whole entry, looked up): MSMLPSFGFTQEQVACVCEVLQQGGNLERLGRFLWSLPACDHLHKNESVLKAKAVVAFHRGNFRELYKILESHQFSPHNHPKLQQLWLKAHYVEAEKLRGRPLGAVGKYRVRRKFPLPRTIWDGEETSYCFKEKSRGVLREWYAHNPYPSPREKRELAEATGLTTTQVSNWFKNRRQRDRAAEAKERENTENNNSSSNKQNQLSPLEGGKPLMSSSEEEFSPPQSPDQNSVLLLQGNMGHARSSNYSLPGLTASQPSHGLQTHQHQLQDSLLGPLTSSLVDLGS
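AlphaScreen luminescence read after one hour at 37 °C in darkness. Pin-transferred compounds met GST-Six1 and His-Eya2 protein (5X stock 250 nM/500 nM) plus glutathione donor and Ni-chelate acceptor beads (5X, 50 ug/mL).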
IL-1B inflam inh = qHTS for Inhibitors of Inflammasome Signaling: IL-1-beta AlphaLISA Primary Screen; THP-1 LPS/ATP IL-1B secretion, AlphaLISA, 16 h; stronger effect = lower value; activity change, % at 57.5 µM; actives 4.7% (n = 360,000); in the data active = activity change below about -50%; inconclusive = mostly about -30% to -49%
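Secreted IL-1B measured by AlphaLISA bead assay after 16 h compound exposure of THP-1 cells; compounds (final up to 57.5 uM) added 1 h before LPS (250 ng/mL) and ATP (1.25 mM) stimulation; lower signal means less secretion.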
TDP1 cell CPT = qHTS for Inhibitors of human tyrosyl-DNA phosphodiesterase 1 (TDP1): qHTS in cells in presence of CPT; Potency, µM (top dose mostly 46.2 µM), hits mostly inhibitors; actives 12% (n = 420,000); chicken DT40 Tdp1-/-;hTDP1 cells + 20 nM CPT, ATP luminescence, 48 h; note: nearly all actives have a fitted effect of over 55% in size
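Chicken DT40 Tdp1-/- cells stably complemented with human TDP1 were seeded at 400 cells/well in medium containing 20 nM camptothecin, exposed to pin-transferred compounds, and grown at 37 °C for at least 48 hr. Viability was read as ATP luminescence.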
CtBP-E1A inh = qHTS Assay for Inhibitors of the CtBP/E1A Interaction; CtBP / adenovirus E1A interaction (AlphaScreen); AlphaScreen GST-E1A/His-CtBP binding, 1536-well; stronger effect = lower value; activity change, % (no concentration beside the values); actives 0.49% (n = 340,000); AID 651724, 2012; in the data active = activity change below about -65%; inconclusive = mostly about -30% to -63%
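Homogeneous bead-based format: GST-tagged E1A captured on glutathione donor beads, His-tagged CtBP on nickel acceptor beads; compounds precede bead addition by 2 h at 37 °C.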
Of the large screens only hits and unclear results are named; the others gave an inactive call. The list is not random: actives were taken first. Their share in the collection is about 18%. Unless noted, calls come from the whole dose curve; as a rule, active = well fitted curve in the direction sought with a large enough effect; inconclusive = small, poorly fitted or top-dose-only effect, or another doubt; inactive = no such curve, though single readings can be large; an effect the other way counts as inactive or inconclusive.

O=C(Nc1ccncc1)C1CCN(S(=O)(=O)c2ccccc2)CC1	DT40 TDP1 no CPT inconclusive, TDP1 cell CPT inconclusive (no result: TDP1 block)
CCN(C(=O)CSc1nnc(Cc2ccccc2F)n1N)C1CCS(=O)(=O)C1 (stereo not drawn)	none
COC(=O)c1ccc(OC(=O)N2CCOCC2)cc1	none (no result: TDP1 block)
C[C@@H]1CN([C@H](C)CO)C(=O)c2cc(NS(=O)(=O)c3cccs3)ccc2O[C@H]1CN(C)Cc1ccccc1	DT40 TDP1 no CPT inconclusive, TDP1 cell CPT inconclusive
Cn1c(=O)c2nc(-c3ccccc3)c(-c3ccccc3)nc2n(C)c1=O	DT40 TDP1 no CPT 21µM, TDP1 cell CPT inconclusive (no result: TDP1 block)
COc1ccccc1NC(=O)C(Cc1ccccc1)NS(=O)(=O)c1ccc2c(c1)c(=O)n(C)c(=O)n2C (stereo not drawn)	DT40 TDP1 no CPT inconclusive, TDP1 cell CPT 23.1µM (no result: Six1-Eya2 blk, IL-1B inflam inh, CtBP-E1A inh)
Cc1cc(C(=O)COc2cccnc2[N+](=O)[O-])c(C)n1-c1ccccc1F	DT40 TDP1 no CPT 9.2µM, TDP1 cell CPT 18.4µM (no result: TDP1 block)
CCn1c2ccccc2c2cc(NC(=O)CNCC3CCCO3)ccc21 (stereo not drawn)	DT40 TDP1 no CPT inconclusive, IL-1B inflam inh -52.1, TDP1 cell CPT inconclusive (no result: CtBP-E1A inh)
Cc1c(C(=O)N2CCC(c3nc4ccccc4s3)CC2)oc2cc(Br)ccc12	DT40 TDP1 no CPT inconclusive, TDP1 cell CPT inconclusive (no result: Six1-Eya2 blk, IL-1B inflam inh, CtBP-E1A inh)
O=C(Oc1ccc(N(Cc2cccs2)C2=NS(=O)(=O)c3ccccc32)cc1)c1ccccc1	DT40 TDP1 no CPT 23µM, TDP1 cell CPT inconclusive
O=C(N/N=C/c1ccco1)C1CC1c1ccccc1 (stereo not drawn)	TDP1 block inconclusive
COc1ccccc1N1CCN(C(=O)CCNS(=O)(=O)c2ccc3c(c2)CCN3C(=O)C2CC2)CC1	DT40 TDP1 no CPT 23.1µM, TDP1 cell CPT 16.4µM (no result: Six1-Eya2 blk, IL-1B inflam inh, CtBP-E1A inh)
CCOC(=O)N/N=C(\C)c1ccc(C)c([N+](=O)[O-])c1	DT40 TDP1 no CPT inconclusive
CCc1ccccc1NC(=O)Cn1c(=O)n(Cc2ccc(OC)cc2)c(=O)c2oc3ccccc3c21	DT40 TDP1 no CPT inconclusive, TDP1 cell CPT 9.2µM (no result: Six1-Eya2 blk, IL-1B inflam inh, CtBP-E1A inh)
CC(C)[C@H](NC(=O)Cc1ccccc1)C(=O)OCc1cc(=O)n2c(n1)sc1ccccc12	DT40 TDP1 no CPT 13µM, TDP1 cell CPT 15µM (no result: TDP1 block)
CCOc1ccc2nc(N3CCCC(C(=O)NC4CCCC4)C3)sc2c1 (stereo not drawn)	DT40 TDP1 no CPT 21µM, TDP1 cell CPT inconclusive
CCC(C(=O)Nc1ccccc1F)n1nc(C)c2c(C)n(-c3ccccc3)nc2c1=O (stereo not drawn)	DT40 TDP1 no CPT inconclusive, TDP1 cell CPT inconclusive
CC(C)NC(=O)NC(=O)COC(=O)c1ccc(S(=O)(=O)Nc2ccccc2)cc1	none (no result: CtBP-E1A inh)
O=C(Nc1ccccc1)Nc1cccc2nsnc12	DT40 TDP1 no CPT inconclusive, IL-1B inflam inh -74, TDP1 cell CPT inconclusive
O=C(NC1CCCC1)C(c1ccccc1F)N(C(=O)c1csnn1)c1ccccc1 (stereo not drawn)	none
CCOC(=O)c1ccc(Oc2cc(C)nc(SC)n2)cc1	DT40 TDP1 no CPT 9.2µM, TDP1 cell CPT 8.2µM
CCc1ccc(NC(=S)N2CCN(S(=O)(=O)c3ccccc3)CC2)cc1	none
CN1CCN(C(=O)c2ccc(CNS(=O)(=O)c3ccc(F)c(Cl)c3)cc2)CC1	TDP1 cell CPT inconclusive
COc1ccc(-n2c(C)c(C(C)=O)c3cc(OC(C)=O)ccc32)cc1	DT40 TDP1 no CPT 7.31µM, TDP1 cell CPT 5.17µM (no result: TDP1 block, CtBP-E1A inh)

Source: PubChem BioAssay (National Center for Advancing Translational Sciences (NCATS))
